p53null 39C tox: p53 null cell cytotoxicity, nonpermissive temperature; H1299 p53-null (neo) cells, 39C, ATPlite viability, 24 h; Potency, µM (highest dose often 46.1 µM), for the others: at the top dose activity, negative = cell killing, hits mostly cytotoxic; 55,000 compounds, 0.97% hits; AID 904;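 further: potency means the concentration at half of the fitted maximal effect; 0% = DMSO only and -100% = full killing by 100 µM tamoxifen; nearly all actives have a fitted effect of over 50% in size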
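Following overnight plating at 37C (600 cells/well), H1299-neo or H1299-p53A138V cells are dosed up to 46 uM. Incubation lasts 24 hr at 39C before ATP detection.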
FH mod: Identification of activators of human fumarate hydratase by quantitative high-throughput screening. FH coupled MDH/diaphorase resazurin fluorescence, 15 min. Potency, µM (doses to about 79.9 µM), for the others: at the highest dose activity change, negative = inhibition, hits mostly inhibitors. 54,000 compounds, 0.22% hits; further: potency means the concentration at half of the fitted maximal effect; on the % scale 0 is the no-effect control and ±100 the full control effect; the screen sought activators but most active calls are inhibition curves; nearly all actives have a fitted effect of over 45% in size
Target sequence (P07954 whole entry, looked up): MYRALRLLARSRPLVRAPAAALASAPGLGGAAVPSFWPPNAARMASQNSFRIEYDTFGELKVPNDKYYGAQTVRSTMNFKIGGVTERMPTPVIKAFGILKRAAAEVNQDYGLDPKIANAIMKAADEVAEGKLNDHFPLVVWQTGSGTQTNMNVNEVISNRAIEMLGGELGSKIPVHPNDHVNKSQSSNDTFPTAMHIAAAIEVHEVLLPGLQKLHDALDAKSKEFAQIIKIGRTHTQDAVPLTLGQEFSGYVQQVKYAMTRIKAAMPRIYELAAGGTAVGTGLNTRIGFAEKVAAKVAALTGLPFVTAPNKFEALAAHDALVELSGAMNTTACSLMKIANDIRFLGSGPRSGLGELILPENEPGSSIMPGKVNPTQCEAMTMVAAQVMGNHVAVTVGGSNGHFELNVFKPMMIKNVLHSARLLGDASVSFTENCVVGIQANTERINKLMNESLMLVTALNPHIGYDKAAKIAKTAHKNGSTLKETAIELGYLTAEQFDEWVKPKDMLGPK
p53null 32C kill: selectivity test: cytotoxicity in p53 null cells, permissive temperature. H1299-neo p53 null cells, ATP luminescence, 24 h, 32C. Potency, µM (doses to about 46.1 µM), for the others: top-dose activity change, negative = cytotoxicity, most hits filed as cytotoxic. 55,000 compounds, 0.62% hits;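 further: potency means the concentration at half of the fitted maximal effect; 0% = DMSO only and -100% = full killing by 100 µM tamoxifen; nearly all actives have a fitted effect of over 55% in size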
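We seeded p53-null H1299-neo cells, incubated them overnight at 37C, and added compounds across a range up to 46 uM. After 24 hours at 32C, ATP reagent was applied for 20 min at room temperature and luminescence recorded.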
DRV1 agonist: GPR32 (DRV1) agonism, beta-arrestin recruitment; O75388; activation, % at 76.9 µM; AID 1346428; CHO-K1 GPR32 beta-arrestin PathHunter luminescence, 90 min; zero percent set by DMSO-only wells; 48,000 compounds, 2.5% hits;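 active means activation of at least 60% and not above a set upper limit, about 1 call in 100 departs from these limits; inconclusive means activation of 40% to 60%, or above that upper limit; inactive means activation under 40%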; further: 0% is about no effect
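Using DMSO wells as EC0, agonist-induced signal was taken as chemiluminescence from beta-Gal reconstituted upon beta-arrestin recruitment to GPR32 in CHO-K1 cells after 90 min compound treatment.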
Numbers without * were called inactive; ? = inconclusive; / = no result shown; ! = not confirmed by another sample; [ ] = remark or other dose. Hits are enriched below; roughly 2.9% of the tested compounds scored in any of these assays. Unless noted, the call rests on the fitted dose curve; in most records, active means well fitted curve in the direction sought with a large enough effect; inconclusive means small, poorly fitted or top-dose-only effect, or another doubt; inactive means no such curve, though single readings can be large; an effect the other way counts as inactive or inconclusive.

SMILES	p53null 39C tox	FH mod	p53null 32C kill	DRV1 agonist
CCc1ccc(Sc2cc(C(=O)NCCCN3CCC(C)CC3)c3ccccc3n2)cc1	21.8%	-10.9%	8.3%	89.4*
COc1cc(Cl)c(NC(=O)CN(C)S(=O)(=O)c2ccc3c(c2)CCCC(=O)N3)c(OC)c1	?	-16.4%	-10.1%	66.9*
COc1cc(Cl)c(NS(=O)(=O)c2ccc(-c3coc(C)n3)cc2)c(OC)c1	21.3%	-1.8%	9.2%	82.6*
NC(=O)c1nc(Nc2ccccc2)sc1NC(=O)c1c(F)cccc1F	8.0%	4.7%	-2.0%	-1.7
CCN(CC)c1ccc(NC(=O)c2cccn2-c2nnc(N3CCCCC3)s2)c(C)c1	58.3%	?	6.7%	76.5*
C=CCN1C=CC(=C/C=C(/C#N)C(=O)OCC)C=C1	?	/	8.91µM*	/
Nc1nonc1C(=Nc1ccc(F)c(Cl)c1)NO	/	-3.5%	/	/
C=C(C(=O)O)C1CCC2(C)CCC(O)C(=C)C2C1 (stereo unspecified)	/	-0.3%	/	/
Cc1cccc(N(CC(=O)NCCSc2ccc(Cl)cc2)S(C)(=O)=O)c1C	0.1%	-12.1%	15.2%	103.4*
Cc1cc(N2CCN(C)CC2)nc2ccc(NC(=O)c3ccc(C(C)(C)C)cc3)cc12	12.6µM*	?	25.1µM*	15.8
CC(=O)Nc1ccc(NC(=O)CCc2c(C)nc3c(c(C)nn3-c3ccc(C)cc3)c2C)cc1	6.31µM*	-11.4%	-0.8%	-23.1
Cc1ccccc1CNC(=O)CN(c1cccc(C)c1C)S(C)(=O)=O	29.6%	6.3%	-4.3%	-7.6
Cc1cccc(-c2nc(SCCCOc3ccc(Cl)c(C)c3)n3[nH]c(=O)cc3n2)c1	8.5%	-19.5%	1.4%	-41.3
COc1ccc(CNC(=O)CCc2c(C)c3cc4c(C)coc4cc3oc2=O)cc1	0.0%	/	-3.4%	68.0*
CN1C(=O)c2ccccc2-n2c(nc3ccccc3c2=O)[C@@]12O[C@H]2c1ccccc1	/	20.8%[53.3 µM]	/	/
COc1cccc(CNC(=O)Cn2c(SCC(=O)Nc3ccc(C)c(C)c3)nc3ccccc32)c1	?	12.6%	?	113.4*
CC(=O)N(O)CCCCCN1C(=O)CCC1=O	/	0.5%	/	/
C[C@@H]1O[C@@H](O[C@H]2[C@H](O[C@H]3CC[C@@]4(C)C(CC[C@]5(C)C4C=C[C@]46OC[C@@]7(CCC(C)(C)C[C@H]74)[C@@H](O)C[C@]65C)[C@]3(C)CO)O[C@H](CO)[C@@H](O)[C@@H]2O[C@@H]2O[C@H](CO)[C@@H](O[C@@H]3O[C@@H](C)[C@H](O)[C@@H](O)[C@H]3O)[C@H](O)[C@H]2O)[C@H](O)[C@H](O)[C@H]1O (stereo partly specified)	/	0.4%[20.6 µM]	/	/
Cc1ccnc(NC(=O)/C=C/c2cccs2)c1	/	/	10µM*	/
COc1ccc(S(=O)(=O)N(CC(=O)NCc2ccccc2)c2ccc(C)cc2)cc1OC	-11.3%	-9.1%	1.6%	31.2
CCC(=O)N1CCc2cc(CNS(=O)(=O)c3ccc(C(C)C)cc3)ccc21	-4.8%	-18.3%	?	108.6*
Cc1ccc(-c2ccc3ncc4c(c3n2)n(C2CCN(C(=O)[C@H](C)O)CC2)c(=O)n4C)cn1	/	-4.0%	/	/
COc1ccc(N(C(=O)Nc2c(C)cccc2C)c2cc(Nc3ccc(N4CCN(C)CC4)cc3)ncn2)c(OC)c1	/	-3.4%	/	/
CN(c1ccc(NC(=O)Nc2ccccc2)cc1)S(=O)(=O)c1cnn(-c2ccc(F)cc2)c1	/	-2.1%	/	/
Cc1cc(C)c(S(=O)(=O)NCCc2sc(-c3cccnc3)nc2C)c(C)c1	19.9%	0.1%	-2.2%	68.7*
SMILES	p53null 39C tox	FH mod	p53null 32C kill	DRV1 agonist
CCN(c1ccccc1)S(=O)(=O)c1nnc(NC(=O)c2ccco2)s1	1µM*	7.9%	?	22.9
CCc1ccccc1NC(=O)c1c(NC(=O)c2ccccc2)sc2c1CCCC2	-7.0%	2.1%	5.9%	-0.4
Cc1nc(NC(=O)N2CCCC2C(N)=O)sc1-c1ccnc(C(C)(C)C(F)(F)F)c1 (stereo unspecified)	/	5.1%	/	/
CC(=O)Nc1ccc2nc(SCCOc3ccc(C)cc3)sc2c1	2.3%	-0.4%	-4.2%	44.8
OCc1cnc(SCc2cccc(F)c2)n1Cc1ccc(F)cc1	15.0%	-5.3%	-7.6%	88.6*
CCc1ccccc1NC(=O)c1ccc(Cn2nc(N3CCN(c4ccccc4)CC3)ccc2=O)o1	5.6%	-24.9%	28.4%	63.3*
CCN(CC)C(=S)SSC(=S)N(CC)CC	/	?	/	92.5*!
CCc1ccc(Sc2cc(C(=O)NCCCN3CCCC(C)C3)c3ccccc3n2)cc1 (stereo unspecified)	13.5%	2.5%	3.4%	88.0*
COc1cc(Cl)c(NS(=O)(=O)c2cc(-c3cc(C)no3)ccc2OC)c(OC)c1	-6.8%	-27.9%	20.9%	-15.4
COc1ccc(Cl)cc1NC(=O)COC(=O)CC(C)(C)CC1=NS(=O)(=O)c2ccccc2N1	-1.1%	-14.8%	1.1%	36.7
CSc1cccc(Nc2cc(C(=O)NCCc3ccc(Cl)cc3)c3ccccc3n2)c1	?	?	-8.4%	-4.6
CCc1ccccc1N1CC(c2nc3ccccc3n2CCOc2ccc(Cl)c(C)c2)CC1=O (stereo unspecified)	17.8µM*	?	38.7%	77.1*
Cc1c(OCC(F)(F)F)ccnc1CS(=O)c1nc2ccccc2[nH]1 (stereo unspecified)	/	-9.5%[53.3 µM]	/	60.4*!
Cc1ccc(Cl)cc1NC(=O)COC(=O)CC(C)(C)CC1=NS(=O)(=O)c2ccccc2N1	2.3%	2.8%	-9.3%	?
Cc1cc(NC(=O)NCCN2CCC(O)(Cc3ccccc3)CC2)c2ccccc2n1	/	11.4%	/	/
Cc1ccccc1-c1nc(CS(=O)(=O)CC(=O)NCC(C)c2ccccc2)c(C)o1 (stereo unspecified)	-5.3%	-16.9%	-5.5%	70.0*
CCc1ccc(NC(=O)Nc2cn(C)c(=O)c3ccccc23)cc1	12.4%	31.6µM*[activator]	6.7%	-35.6
COc1ccc(/C=C/C(=O)Nc2sc(C)c(C)c2C(=O)O)cc1	0.794µM*	-29.0%	3.16µM*	-5.1
N#CN1CCC[C@@H](n2nc(-c3ccc(Oc4ccc(F)cc4F)cc3)c(C(N)=O)c2N)C1	/	-2.6%	/	/

Screening results (PubChem)
